Assay results reported in PubChem BioAssay (NCI).
The panel holds about 79,000 compounds, 15% with a hit somewhere; the sample as a whole holds those more often. Active and inactive are the calls of the source. Rule as the data show it: active = growth inhibition above about 70%; inactive = the rest.

Experiments:
[1] = NCI Yeast Anticancer Drug Screen. Data for the rad52 strain (AID 147);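 also: 0% = growth of vehicle-treated control cultures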; settings: S. cerevisiae rad52 mutant growth inhibition, stronger effect = higher value
Outline: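 Screen used a yeast mutant impaired in DNA repair. After compound exposure, growth was measured. Values reflect inhibition compared with vehicle-treated cells.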

[2] = NCI Yeast Anticancer Drug Screen. Data for the wt1 strain (AID 149);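 also: 0% = growth of vehicle-treated wt1 cultures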; settings: S. cerevisiae wt1 strain (SPY 50644) growth inhibition, stronger effect = higher value
Outline: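 Compounds are added to wt1 yeast cultures. Growth is then measured. Inhibition is expressed relative to vehicle-treated controls.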

[3] = NCI Yeast Anticancer Drug Screen. Data for the mgt1 strain (AID 153); settings: S. cerevisiae mgt1 mutant growth inhibition, stronger effect = higher value
Outline: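 Genetically defined yeast (mgt1) treated with compound; inhibition of growth expressed against vehicle-treated controls.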

[4] = NCI Yeast Anticancer Drug Screen. Data for the rad50 strain (AID 155);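 also: 0% = growth of vehicle-only cultures of the same strain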; settings: S. cerevisiae rad50 strain growth inhibition, stronger effect = higher value
Outline: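 Inhibition values express reduced yeast growth in compound-treated cultures relative to vehicle-treated controls.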

[5] = NCI Yeast Anticancer Drug Screen. Data for the mec2-1 strain (AID 157); settings: S. cerevisiae mec2-1 strain, stronger effect = higher value
Outline: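 Readout is yeast growth inhibition, normalised to vehicle-treated controls, in the mec2-1 strain exposed to compound.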

[6] = NCI Yeast Anticancer Drug Screen. Data for the rad14 strain (AID 159);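 also: 0% = growth of vehicle-treated control cultures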; settings: S. cerevisiae rad14 strain growth inhibition, stronger effect = higher value
Outline: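 A mutant yeast strain defective in DNA damage repair is treated with compound; inhibition of its growth is scored against untreated, vehicle-exposed cultures.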

[7] = NCI Yeast Anticancer Drug Screen. Data for the sgs1 mgt1 strain (AID 161);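 also: 0% = growth of cultures given vehicle only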; settings: S. cerevisiae sgs1 mgt1 strain, stronger effect = higher value
Outline: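 This yeast growth screen uses a strain with defined DNA-repair lesions; compound-treated growth is compared with vehicle-treated growth.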

[8] = NCI Yeast Anticancer Drug Screen. Data for the CLN2oe strain (AID 163);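 also: 0% = growth of vehicle-only control cultures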; settings: S. cerevisiae CLN2oe strain, stronger effect = higher value
Outline: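 Values reflect how much compound exposure reduced yeast growth, referenced to vehicle-exposed cells. Assay organism is a strain with a defined genetic change affecting cell-cycle control.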

[9] = NCI Yeast Anticancer Drug Screen. Data for the cln2 rad14 strain (AID 165);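 also: 0% = growth equal to vehicle treated cultures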; settings: S. cerevisiae cln2 rad14 strain, stronger effect = higher value
Outline: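 Relative to vehicle controls, growth inhibition of compound-treated cln2 rad14 yeast was recorded.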

[10] = NCI Yeast Anticancer Drug Screen. Data for the bub3 strain (AID 167); settings: S. cerevisiae bub3 mutant strain, stronger effect = higher value
Outline: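 Steps: expose the mutant yeast strain to compound; grow alongside vehicle-treated cultures; measure growth; express inhibition against the vehicle cultures.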

[11] = NCI Yeast Anticancer Drug Screen. Data for the wt2 strain (AID 169);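 also: 0% = growth of vehicle-treated yeast cultures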; settings: S. cerevisiae wt2 strain growth inhibition, stronger effect = higher value
Outline: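 Values express reduction in yeast growth under compound treatment, referenced to vehicle-treated cells.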

[12] = NCI Yeast Anticancer Drug Screen. Data for the mlh1 strain (AID 171);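 also: 0% = growth of vehicle-treated control cultures of the same strain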; settings: S. cerevisiae mlh1 strain growth inhibition, stronger effect = higher value
Outline: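 Steps: expose the defined-mutant yeast strain to compound; expose a parallel culture to vehicle; measure growth; express compound effect as inhibition relative to the vehicle culture.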

[13] = NCI Yeast Anticancer Drug Screen. Data for the sgs1 strain (AID 173);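 also: 0% = growth of vehicle-only control cultures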; settings: S. cerevisiae sgs1 mutant, stronger effect = higher value
Outline: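 Treat defined-mutant yeast with compound; measure growth; calculate inhibition relative to vehicle-treated cells.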

[14] = NCI Yeast Anticancer Drug Screen. Data for the mlh1 rad18 strain (AID 175); settings: S. cerevisiae mlh1 rad18 strain growth inhibition, stronger effect = higher value
Outline: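 Test agents were incubated with a yeast strain of defined genotype (DNA damage repair defect). Inhibition of growth was derived by comparison with vehicle-exposed cultures.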

[15] = NCI Yeast Anticancer Drug Screen. Data for the rad18 strain (AID 177); settings: S. cerevisiae rad18 mutant growth inhibition, stronger effect = higher value
Outline: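 A genetically defined yeast mutant impaired in DNA damage repair was treated with test compounds, then its growth was measured against cultures receiving vehicle alone.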

[16] = at 5.0 µM (retest, dose inferred, filed as 0.5)
[17] = at 50.0 µM (retest, dose inferred, filed as 5.0)

Measured: growth inhibition

O=C1c2ccccc2CCC1(Br)Br
inactive: [1]; at 1.2 µM 11% | [1]; at 3.7 µM 27% | [2]; at 1.2 µM 1% | [2]; at 3.7 µM 11% | [2]; at 11.0 µM 36% | [3]; at 1.2 µM 2% | [3]; at 3.7 µM 11% | [3]; at 11.0 µM 53% | [4]; at 1.2 µM 11% | [4]; at 3.7 µM 22% | [4]; [16] 50% | [4]; at 11.0 µM 69% | [5]; at 1.2 µM 9% | [5]; at 3.7 µM 21% | [5]; [16] 21% | [6]; at 1.2 µM 7% | [6]; at 3.7 µM 14% | [6]; at 11.0 µM 51% | [7]; [16] 63% | [8]; at 1.2 µM 9% | [8]; at 3.7 µM 13% | [9]; [16] 18% | [10]; at 1.2 µM 1% | [10]; at 3.7 µM 15% | [10]; [16] 61% | [11]; at 1.2 µM 5% | [11]; at 3.7 µM 13% | [11]; at 11.0 µM 62% | [12]; at 1.2 µM 7% | [12]; at 3.7 µM 13% | [13]; at 1.2 µM 13% | [13]; at 3.7 µM 23% | [15]; at 1.2 µM 13% | [15]; at 3.7 µM 23%
active: [1]; at 11.0 µM 81% | [1]; at 33.0 µM 99% | [1]; at 100.0 µM 99% | [2]; at 33.0 µM 99% | [2]; at 100.0 µM 99% | [3]; at 33.0 µM 99% | [3]; at 100.0 µM 99% | [4]; at 33.0 µM 99% | [4]; [17] 99% | [4]; at 50.0 µM 99.2% | [4]; at 100.0 µM 99% | [5]; at 11.0 µM 76% | [5]; at 33.0 µM 99% | [5]; [17] 100% | [5]; at 50.0 µM 99.3% | [5]; at 100.0 µM 99% | [6]; at 33.0 µM 99% | [6]; at 100.0 µM 99% | [7]; [17] 99% | [7]; at 50.0 µM 99.2% | [8]; at 11.0 µM 93% | [8]; at 33.0 µM 99% | [8]; at 100.0 µM 99% | [9]; [17] 100% | [9]; at 50.0 µM 99.4% | [10]; at 11.0 µM 74% | [10]; at 33.0 µM 99% | [10]; [17] 99% | [10]; at 50.0 µM 99.2% | [10]; at 100.0 µM 99% | [11]; at 33.0 µM 99% | [11]; at 100.0 µM 99% | [12]; at 11.0 µM 72% | [12]; at 33.0 µM 99% | [12]; at 100.0 µM 99% | [13]; at 11.0 µM 76% | [13]; at 33.0 µM 99% | [13]; at 100.0 µM 99% | [14]; [16] 85% | [14]; [17] 99% | [14]; at 50.0 µM 99.3% | [15]; at 11.0 µM 75% | [15]; at 33.0 µM 99% | [15]; at 100.0 µM 99%

CCC(c1ccc(O)cc1)C(CC)c1ccc(OCCN)cc1 (stereo not drawn)
inactive: [1]; at 1.2 µM -5% | [1]; at 3.7 µM 0% | [1]; at 11.0 µM 0% | [1]; at 33.0 µM 11% | [2]; at 1.2 µM -4% | [2]; at 3.7 µM -4% | [2]; at 11.0 µM -8% | [2]; at 33.0 µM -8% | [2]; at 100.0 µM 27% | [4]; at 1.2 µM 0% | [4]; at 3.7 µM -1% | [4]; [16] 18% | [4]; at 11.0 µM 3% | [4]; at 33.0 µM 27% | [4]; [17] 69% | [4]; at 50.0 µM 27.9% | [5]; at 1.2 µM -3% | [5]; at 3.7 µM -3% | [5]; [16] -4% | [5]; at 11.0 µM -7% | [5]; at 33.0 µM -4% | [5]; [17] 8% | [5]; at 50.0 µM 6.25% | [5]; at 100.0 µM 64% | [6]; at 1.2 µM -3% | [6]; at 3.7 µM 1% | [6]; at 11.0 µM 3% | [6]; at 33.0 µM 17% | [7]; [16] 0% | [7]; at 50.0 µM 60.1% | [8]; at 1.2 µM -1% | [8]; at 3.7 µM -4% | [8]; at 11.0 µM 5% | [8]; at 33.0 µM 19% | [9]; [16] -2% | [9]; [17] 25% | [9]; at 50.0 µM -1.25% | [10]; at 1.2 µM -2% | [10]; at 3.7 µM -3% | [10]; [16] -19% | [10]; at 11.0 µM -7% | [10]; at 33.0 µM -1% | [10]; [17] 62% | [10]; at 50.0 µM 45.1% | [12]; at 1.2 µM -3% | [12]; at 3.7 µM -4% | [12]; at 11.0 µM -5% | [12]; at 33.0 µM 12% | [13]; at 1.2 µM -23% | [13]; at 3.7 µM -46% | [13]; at 11.0 µM -18% | [13]; at 33.0 µM 15%
active: [1]; at 100.0 µM 88% | [4]; at 100.0 µM 88% | [6]; at 100.0 µM 98% | [7]; [17] 76% | [8]; at 100.0 µM 83% | [10]; at 100.0 µM 72% | [12]; at 100.0 µM 91% | [13]; at 100.0 µM 94%
